# Reference: PubChem BioAssay (Tox21)
# Records with an inconclusive call do not appear. Unmarked numbers belong to inactive results. Calls of active or inactive are those of the source. Calls follow the shape of the dose curve; as a rule, active = well fitted cell-killing curve with a large enough effect in the repeat runs; inconclusive = weak or mixed curves, or effect the other way; inactive = flat fitted curve, though single readings scatter.
# Test: qHTS assay to identify small molecule agonists of the constitutive androstane receptor (CAR) signaling pathway - cell viability counter screen (AID 1224836); also: nearly all actives have a fitted effect of over 45% in size
# Conditions: HepG2-CYP2B6-hCAR viability, CellTiter-Fluor, 23 h, PK11195 added to every well; series mostly up to 92.4 µM; viability change, negative = cytotoxic: at the top concentration
# Excerpt: U.S. Tox21 Program National Center for Advancing Translational Sciences [NCATS] NIH Chemical Genomics Center [NCGC] U.S. Environmental Protection Agency [EPA] National Institutes of Environmental Health Sciences [NIEHS] National Toxicology Program [NTP] U.S. Food and Drug Administration [FDA] Tox21 Assay Overview: The constitutive androstane receptor (CAR) is a nuclear receptor which regulates multiple drug metabolizing enzymes (DMEs) and transporters. Activating CAR will generally increase the transcription and subsequent translation of CYP2B6 and CYP3A4. These two DMEs represent about 50% of the drug metabolizing potential in the body. […] Recently, there have also been studies performed indicating CARs role in energy metabolism and cancer therapy. Therefore, inducing CARs activity could have a potential effect on diabetes and cancer. Identifying environmental toxins and compounds which modulate CAR, through the use of the Tox21 10K compound collection, will be an important step in determining the toxicity and potential therapeutic effects these factors will have on the human body. To differentiate true CAR agonists from cytotoxic substances, the assay is multiplexed with a cell viability assay.
# Tox21 Assay Protocol Summary: A double-stable (hCAR and CYP2B6-2.2kb) transfected cell line, derived from human hepatoma (HepG2) cells, was utilized for the duration of the quantitative high-throughput screens. The HepG2-CYP2B6-hCAR cells were dispensed at 2500 cells/4 uL/well in 1536-well white solid bottom plates using a Multidrop Combi. After the assay plates were incubated at 37 C/5% CO2 for 4 hrs, 23 nL of compounds at 15 concentrations (from 5-48 columns) or positive control (from 1 to 4 columns) were transferred to the assay plates using a Pintool station. One uL of PK11195 (final concentration = 0.75 uM) was added, using a Flying Reagent Dispenser, inside each well. After a 23 hr incubation period at 37 C/5% CO2, 1 uL of CellTiter-Fluor reagent was added into each well of the assay plates using a Flying Reagent Dispenser. The fluorescence intensity in the plates was then measured using a ViewLux plate reader.
# % is scaled to controls: 0 for no effect and ±100 for the full control effect; potency is read from the fitted curve at half-maximal effect.
Structure (SMILES),Potency,"viability change, negative = cytotoxic"
OC1(c2ccc(Cl)c(C(F)(F)F)c2)CCN(CCCC(c2ccc(F)cc2)c2ccc(F)cc2)CC1,23.7 µM (active),
CCCCC(CC)CN=C(N)NC(N)=NCCCCCCN=C(N)NC(N)=NCC(CC)CCCC (stereo not given),26.6 µM (active),
Cc1cc(O)c2ccccc2c1O,,-3.64% [at 42.5 µM]
Cc1oc(-c2ccccc2)nc1CCC(=O)c1ccc(CC2SC(=O)NC2=O)cc1 (stereo not given),,-6.96% [at 42.5 µM]
O=C(O)c1ccc(Cl)c(Cl)c1,,16.4%
CC(C)(C)C(=O)OCOC(=O)C1N2C(=O)CC2S(=O)(=O)C1(C)C (stereo not given),,7.46% [at 42.5 µM]
NC(=O)CC[C@@H]1NC(=O)[C@H](Cc2ccccc2)NC(=O)[C@H](Cc2ccc(O)cc2)NC(=O)CCSSC[C@@H](C(=O)N2CCC[C@H]2C(=O)N[C@@H](CCCN=C(N)N)C(=O)NCC(N)=O)NC(=O)[C@H](CC(N)=O)NC1=O,,8.61% [at 42.5 µM]
COCCCC/C(=N\OCCN)c1ccc(C(F)(F)F)cc1,,-10.3% [at 42.5 µM]
CN(C)c1ccc(C2(c3ccc(N(C)C)cc3)OC(=O)c3cc(N(C)C)ccc32)cc1,,2.62%
O=C(NOCC1CC1)c1ccc(F)c(F)c1Nc1ccc(I)cc1Cl,,-24.3% [at 42.5 µM]
C[C@H](CCC(=O)O)[C@H]1CC[C@H]2[C@@H]3CC[C@@H]4C[C@H](O)CC[C@]4(C)[C@H]3CC[C@]12C,inactive,
Clc1ccc(C(Cn2ccnc2)OCc2ccc(Sc3ccccc3)cc2)c(Cl)c1 (stereo not given),,6.65% [at 42.5 µM]
CCc1cc(SCc2sc(-c3ccc(C(F)(F)F)cc3)nc2CN2CCN(c3ccc(OC)cc3)CC2)ccc1OCC(=O)O,,-18.7%
CCCCCCCCOc1ccccc1C(=O)Nc1ccc(C(=O)OCC[N+](C)(CC)CC)cc1,,2.68% [at 42.5 µM]
Nc1ccc(N)c2ccccc12,30.6 µM (active),
O=S1(=O)CC(Cl)(Cl)C(Cl)(Cl)C1,12.2 µM (active),
[O-][n+]1ccccc1SSc1cccc[n+]1[O-],0.92 µM (active),
CC(NN)c1ccccc1 (stereo not given),,-0.8% [at 19 µM]
CCCCCCCCCOC(=O)c1ccc(O)cc1,,-18.2%
O=C(O)c1c(Cl)cccc1Cl,,6.99%

Structure (SMILES),Potency,"viability change, negative = cytotoxic"
O=[N+]([O-])c1cc(Cl)c(Cl)c(Cl)c1Cl,,-10.8%
CCCCCCCCCCn1cc[n+](CCCCCCCCCC)c1C,30.7 µM (active),
CC[C@H]1O[C@]2(CC[C@@H]1C)C[C@@H]1C[C@@H](C/C=C(\C)C[C@@H](C)/C=C/C=C3\CO[C@@H]4[C@H](O)C(C)=C[C@@H](C(=O)O1)[C@]34O)O2,68 µM (active),
O=c1cccccc1O,,-0.857%
c1ccc(CSCc2ccccc2)cc1,,-4.1%
COc1cc(-c2ccc(N=C=O)c(OC)c2)ccc1N=C=O,,-2.05% [at 42.5 µM]
N=C1N=C(N)c2cc3ccccc3cc21,24.3 µM (active),
O=C1C=CC(=O)N1,55.9 µM (active),
CCCCN(CCCC)c1ccc(C(=O)c2ccccc2C(=O)O)c(O)c1,,-10.8%
O=[N+]([O-])c1ccccc1Nc1ccccc1,,-0.813%
[Cl][Bi]([Cl])([c]1ccccc1)([c]1ccccc1)[c]1ccccc1,21.6 µM (active),
CCCC(c1cc(C(C)(C)C)c(O)cc1C)c1cc(C(C)(C)C)c(O)cc1C,39 µM (active),
OCc1c[nH]c2ccccc12,,-15.1%
O=C(N/N=C/c1ccccc1O)c1ccncc1,,0.812% [at 42.5 µM]
CCOc1ccc2nc3cc(N)ccc3c(N)c2c1,,7.64% [at 42.5 µM]
Cc1cc(CCN2CCN(c3nsc4ccccc34)CC2)cc2c1NC(=O)CC2(C)C,48.6 µM (active),
O=c1[nH]sc2ccccc12,54.5 µM (active),
Cc1[nH]nc2c1N=C(c1ccccc1Cl)c1cc([N+](=O)[O-])ccc1N2,27.3 µM (active),
CC1=C(/C=C/C(C)=C/C=C/C(C)=C/C=O)C(C)(C)CCC1,54.2 µM (active),
CC1=C(C(=O)OC(C)C)C(c2cccc([N+](=O)[O-])c2)C(C(=O)OC2CN(C(c3ccccc3)c3ccccc3)C2)=C(N)N1 (stereo not given),29.8 µM (active),
